# Measurements published in ChEMBL document CHEMBL3988442, “University of Dundee, Small-Polar-MMV Screening Library” (2021).
# In all, about 48,000 compounds went through this assay and about 13,000 (27%) showed an effect of 50% or more. The list shows a part of the results.
# Test system: Wolbachia pipientis
# Assay: Anti-Wolbachia Cell-Based Screen
# Assay type: functional
# Set-up: scale not given: in the data most compounds retested in dose-response had high values
# Settings: 5 µM
row,SMILES,Percent Effect [%]
1,CCN1CCC2(CC1)C(=O)Nc1ccc(C(=O)NC)cc12.O=C(O)C(F)(F)F,117.8
2,CC(C)N1CCOC(c2ccnc(N(C)C)n2)C1 (stereo not drawn),82.78
3,c1c[nH]c2nc(C3CCCNC3)nc-2c1 (stereo not drawn),109
4,COCCN1C[C@@H](C)[C@@]2(COCCN(C(=O)c3ccno3)C2)C1.O=C(O)C(F)(F)F,2.349
5,COc1c(Br)cc(Br)cc1CNC(C)Cn1cccn1 (stereo not drawn),3.191
6,CN1CCO[C@@H]2CN(C(=O)c3ccc4ncccc4c3)CC[C@@H]2C1.O=C(O)C(F)(F)F.O=C(O)C(F)(F)F,-8.044
7,NC(=O)CN1CCCN(C(=O)Cc2ccc(F)c(Br)c2)CC1,-2.154
8,CS(=O)(=O)N[C@@H]1CN(Cc2ccncc2)C[C@@H]2CCCO[C@@H]21.O=C(O)C(F)(F)F.O=C(O)C(F)(F)F,-0.6746
9,Cc1ccc(C(=O)N2C[C@@H]3CCN(C(C)C)C[C@@H]3C2)cn1.O=C(O)C(F)(F)F,-22.14
10,O=C(C1CCN(S(=O)(=O)N2CCCC2)CC1)N1CCC2(CC1)OCCO2,110.6
11,CC[C@H]1CN2CC[C@H]1C[C@@H]2CNC(=O)Nc1cc(OC)cc(OC)c1,-7.573
12,CC1CCN(CC(=O)N(Cc2ccccc2)Cc2nccs2)C1=O (stereo not drawn),108.7
13,CO[C@H]1CN(CC2CCOCC2)[C@@H]2CCCO[C@H]12.O=C(O)C(F)(F)F,117.1
14,CCCn1nc(C)c(-c2cncn2CC2(N(C)C)CCC(C)CC2)c1C (stereo not drawn),117
15,COc1cc(CNCC(O)c2ccc(C)cc2)cc2c1OCCO2.Cl (stereo not drawn),4.109
16,CC[C@@H]1N(CC2CC2)CCC[C@]12CCC(=O)N2.O=C(O)C(F)(F)F,-18.87
17,O=C(NC[C@H]1C[C@@H]2CCN1C[C@@H]2CN1CCCCC1)Nc1ccsc1,3.271
18,CN1CCC2(COCc3cnc(N4CCOCC4)nc32)C1.O=C(O)C(F)(F)F (stereo not drawn),-0.9764
19,O=C(c1nc(=O)[nH]c2ccccc12)N1CCCC2(CCNC2)C1 (stereo not drawn),12.22
20,CN(C)C(=O)CN1CCCC12CCCN(c1ncc(F)cn1)C2.O=C(O)C(F)(F)F (stereo not drawn),0.08141
21,c1csc(CN2CC[C@H]3C[C@H](c4ccncn4)O[C@@H]3C2)c1,13.32

row,SMILES,Percent Effect [%]
1,CN(C)CCN1CCN(Cc2ccco2)Cc2cccnc21.O=C(O)C(F)(F)F.O=C(O)C(F)(F)F.O=C(O)C(F)(F)F,95.25
2,CCc1noc(CN(C)CCC(=O)Nc2ccc(C#N)c(Cl)c2)n1,4.268
3,O=C(COc1ccc(Cl)cc1Cl)N1CCCSCC1CN1CCOCC1 (stereo not drawn),-6.318
4,Cc1noc(C)c1CN1C[C@H](OCC(=O)N(C)C)[C@H]2OCCC[C@H]21.O=C(O)C(F)(F)F,-4.98
5,CO[C@H]1CN(CC2CC2)[C@@H]2CCCO[C@H]12.O=C(O)C(F)(F)F,102.7
6,NC(=O)CN1CCCN(C(=O)Cc2ccc3ccccc3c2)CC1,-1.177
7,O=C1NC[C@H]2CN(Cc3ccnc4ccccc34)CCN12,12.9
8,CCCc1nc(N2CCCN3CCC[C@H]3C2)c2cnn(C)c2n1,64.99
9,CCOC[C@H]1CC[C@H]2[C@H](CCN2Cc2c(C)noc2C)O1.O=C(O)C(F)(F)F,4.615
10,CC(C)N(C)Cc1cncc2c1CCN(Cc1cccs1)C2.Cl.Cl.Cl,94.28
11,O=C(NCc1ccccn1)[C@]12COC[C@H]1CN(C1CCC1)C2.O=C(O)C(F)(F)F.O=C(O)C(F)(F)F,-13.49
12,CCCn1cc(C(=O)NC(C(=O)O)c2ccccc2C(F)(F)F)c(C)n1 (stereo not drawn),7.837
13,Cc1cccc(CN2C[C@H](OCc3ccccn3)[C@H]3COC[C@H]32)n1.O=C(O)C(F)(F)F.O=C(O)C(F)(F)F,114.7
14,CCc1ncc(CN2C[C@H]3CC[C@@H]2CN(C(=O)C2CCC2)C3)cn1,-5.818
15,COc1cc(C2(C(=O)NCCn3ccnc3)CCCC2)ccc1C,17.74
16,N#Cc1ccc(C(=O)NS(=O)(=O)c2ccc(C#N)c(Cl)c2)cc1,-4.058
17,CNC(=O)c1ccc2c(c1)C1(CCN(C(C)C)CC1)C(=O)N2.O=C(O)C(F)(F)F,95.47
18,Cc1ccc(N2CCC3(CN(CCO)CCC3(F)F)C2)nn1.O=C(O)C(F)(F)F (stereo not drawn),100.9
19,O=S1(=O)N(c2ccccc2)C[C@H](O)[C@]12CCNC2,107
20,Fc1cnc(N2CCOCC3(CCCNC3)C2)nc1 (stereo not drawn),-3.763
21,CCS(=O)(=O)N1CCN(C)c2ncccc2C1,97.89

row,SMILES,Percent Effect [%]
1,CC(Cn1cccn1)NCc1csc2c1CCCC2 (stereo not drawn),12.25
2,CNC(=O)[C@H]1C[C@@H]2CN(C(=O)c3cncc(C)c3)C[C@@H]2N1C,-44.11
3,O=C(Nc1ccc(Cn2cccn2)cc1)N1CCC2(CC1)OCCO2,-11.32
4,c1cnc(N2CCOCC3(CNCCO3)C2)nc1 (stereo not drawn),-30.03
5,CC(C)NC(=O)C1CCC2(CCNCC2)C1 (stereo not drawn),-35.43
6,O=C(NC[C@H]1C[C@@H]2CCN1C[C@@H]2CN1CCOCC1)Nc1ccccc1,10.54
7,c1cc(CN2CCSC3(CCCCC3)C2)no1,-28.1
8,Cc1ncc2c(c1CNC(=O)C1(C)CCCO1)CCNC2 (stereo not drawn),2.031
9,Cc1nc(CN2CCN(C(=O)Cc3cccc(Cl)c3)CC2)no1,6.745
10,Fc1cnc(N2CCN3C[C@H](Oc4cccnc4)C[C@H]3C2)nc1.O=C(O)C(F)(F)F.O=C(O)C(F)(F)F.O=C(O)C(F)(F)F,90.39
11,Cc1noc(C)c1CN1CC[C@H]2O[C@@H](C(=O)N3CCCC3)CC[C@H]21.O=C(O)C(F)(F)F,9.45
12,O=C(Nc1cccnc1)[C@H]1CN(Cc2cccs2)C[C@H]2OCC[C@@H]12,-5.403
13,O=C(O)C(F)(F)F.O=C(O)C(F)(F)F.OCCN1CC2(CCN(c3ccccc3)C2)C1,6.244
14,Cc1ccc(CN2CC[C@@H]3[C@@H]2CCN3C(=O)Cc2cccs2)o1.O=C(O)C(F)(F)F,90.39
15,c1coc(CN2CC[C@@H]3O[C@@H](COCc4ccncc4)CC[C@@H]32)c1,67.65
16,COc1ccc(-c2ccccc2CCN)c(OC)c1,16.22
17,Cc1noc([C@]23COC[C@H]2CN(C(C)C)C3)n1.O=C(O)C(F)(F)F,-9.217
18,CN(C)c1nccc(N2CCO[C@H]3CN(Cc4ccco4)C[C@H]32)n1,68.55
19,O=C(c1cnn2c1OCCC2)N1CCC2(CC1)OCCO2,-3.54
20,Cl.Cl.Cn1ccc(CN2CCOCC23CCNCC3)n1,-7.915
21,Cc1cc(CC(=O)N2CCN(CC(C)C)[C@@H]3CS(=O)(=O)C[C@@H]32)ccc1F,-16.98

row,SMILES,Percent Effect [%]
1,CN(C)C(=O)CN1CCN(c2ncccn2)[C@@H]2CS(=O)(=O)C[C@@H]21,-3.142
2,CNC(=O)c1cn(C(C)(C)C)c2ncccc12,127
3,Cc1cc(CN(C)C(=O)CN2CCCC2=O)no1,135.7
4,Cc1ncc(CN2CCN(C(=O)N(C)C)[C@@H]3CS(=O)(=O)C[C@@H]32)cn1,93.36
5,Cc1noc(C)c1CN1C[C@@H]2C[C@@H](C)O[C@@H]2C1.O=C(O)C(F)(F)F,94.5
6,CN1CCN(C[C@@H]2OC[C@H]3CN(Cc4ccncc4)CC[C@H]32)CC1,117.8
7,CC(C)=CCN1CCN(C(=O)COc2ccccc2)[C@H]2CS(=O)(=O)C[C@H]21,-38.59
8,CC(Cn1ccnc1)NCc1csc2c1CCCC2 (stereo not drawn),-4.512
9,CC1C(=O)Nc2cccnc2N1S(=O)(=O)c1ccc(C#N)c(Cl)c1 (stereo not drawn),12.36
10,CCC[C@]12CN3C[C@](C)(CN(C1)C3c1[nH]c(=O)[nH]c(=O)c1C)C2=O (stereo partly drawn),118.8
11,O=C(CC(F)(F)F)N1C[C@H]2CCN[C@H]2C1,92.17
12,CC[C@H]1CN2CC[C@H]1C[C@@H]2CNC(=O)Nc1ccc(Br)cc1,-5.559
13,Cc1ncc(CC(=O)N2C[C@@H]3CC[C@H](C2)N(CC2CCC2)C3)c(=O)[nH]1,1.908
14,Oc1cccc(CN2C[C@H]3CC[C@@H]2CN(Cc2ccncc2)C3)c1,-4.265
15,O=C(Nc1ccccc1)C1=NOC2(CCCNC2)C1 (stereo not drawn),-15.15
16,COc1cc(OC)cc(C2SCC(=O)Nc3ccsc32)c1 (stereo not drawn),-4.704
17,COc1cc2nc(NCc3ccc(C)nc3)nc(N)c2cc1OC,15.36
18,COCCn1cncc1CN1CCC(C(C)=O)(c2ccccc2)CC1,-9.89
19,O=C(O)C(F)(F)F.O=C(O)C(F)(F)F.c1cnc(N2CCC3(COCCN(CC4CC4)C3)C2)nc1 (stereo not drawn),-6.749
20,COC(=O)NCC1CCC2(CCNCC2)O1.Cl (stereo not drawn),-32.05
